Five compounds from PubChem BioAssay (EPA / NIEHS) can be followed below.

Read-out in test [1]: Interleukin-8 (IL8), CXCL8 (gene 3576)
The experiment in a line: BSK_CASM3C_IL8: BioMAP Diversity Plus: CASM3C Assay for Interleukin-8 (IL8) Biomarker Activity (AID 2283042).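 Note: IL-8 protein level quantified by ELISA.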 The conditions noted are these: primary human coronary artery smooth muscle cells; actives raise or lower the signal.

Read-out in test [2]: Human Leukocyte Antigen - DR isotype (HLADR), HLA-DRA (gene 3122)
The test can be described thus: BSK_CASM3C_HLADR: BioMAP Diversity Plus: CASM3C Assay for Human Leukocyte Antigen - DR isotype (HLADR) Biomarker Activity (AID 2283043).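 Note: cell-surface HLA-DR protein level quantified by ELISA.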 Particulars: primary human coronary artery smooth muscle cells; actives raise or lower the signal.

Read-out in test [3]: Macrophage colony-stimulating factor (MCSF), CSF1 (gene 1435)
The test can be described thus: BSK_CASM3C_MCSF: BioMAP Diversity Plus: CASM3C Assay for Macrophage colony-stimulating factor (MCSF) Biomarker Activity (AID 2283044).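 Note: M-CSF protein amount quantified by ELISA after 24 h exposure.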 Particulars: primary human coronary artery smooth muscle cells; actives raise or lower the signal.

Read-out in test [4]: Low-density lipoprotein receptor (LDLR), LDLR (gene 3949)
The test can be described thus: BSK_CASM3C_LDLR: BioMAP Diversity Plus: CASM3C Assay for Low-density lipoprotein receptor (LDLR) Biomarker Activity (AID 2283045).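 Note: LDLR protein level on the cell surface quantified by ELISA.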 Particulars: primary human coronary artery smooth muscle cells; actives raise or lower the signal.

Read-out in test [5]: Monocyte Chemoattractant Protein-1 (MCP1), CCL2 (gene 6347)
The test can be described thus: BSK_CASM3C_MCP1: BioMAP Diversity Plus: CASM3C Assay for Monocyte Chemoattractant Protein-1 (MCP1) Biomarker Activity (AID 2283046).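 Note: MCP-1 level quantified by ELISA 24 h after dosing.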 The conditions noted are these: primary human coronary artery smooth muscle cells; actives raise or lower the signal.

Test [6] is described as follows: BSK_CASM3C_Proliferation: Cell Proliferation Assessment in the BioMAP Diversity Plus: CASM3C Assay (AID 2283047).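 Note: sulforhodamine B total protein stain as relative cell number at 560 nm; sub-confluent cells exposed 48 h before staining; fitted both ways against DMSO so gain or loss of cell number.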 The conditions noted are these: primary human coronary artery smooth muscle cells.
Read-out in test [7]: Monokine induced gamma interferon (MIG), CXCL9 (gene 4283)
The experiment in a line: BSK_CASM3C_MIG: BioMAP Diversity Plus: CASM3C Assay for Monokine induced gamma interferon (MIG) Biomarker Activity (AID 2283048).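 Note: MIG protein level measured by ELISA.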 The conditions noted are these: primary human coronary artery smooth muscle cells; actives raise or lower the signal.

Read-out in test [8]: serum amyloid A (SAA), SAA1 (gene 6288)
The experiment in a line: BSK_CASM3C_SAA: BioMAP Diversity Plus: CASM3C Assay for serum amyloid A (SAA) Biomarker Activity (AID 2283049).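 Note: SAA protein level quantified by ELISA.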 The conditions noted are these: primary human coronary artery smooth muscle cells; actives raise or lower the signal.

The nature of test [9]: BSK_CASM3C_SRB: Viability Assessment in the BioMAP Diversity Plus: CASM3C Assay (AID 2283050).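 Note: total protein by SRB staining as cytotoxicity measure in parallel cultures; cells exposed to compound for 24 h.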 The conditions noted are these: primary human coronary artery smooth muscle cells.
Read-out in test [10]: Thrombomodulin, THBD (gene 7056)
The test can be described thus: BSK_CASM3C_Thrombomodulin: BioMAP Diversity Plus: CASM3C Assay for Thrombomodulin Biomarker Activity (AID 2283051).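 Note: thrombomodulin protein level measured by ELISA 24 h after dosing.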 Particulars: primary human coronary artery smooth muscle cells; actives raise or lower the signal.

Read-out in test [11]: Tissue Factor, F3 (gene 2152)
The experiment in a line: BSK_CASM3C_TissueFactor: BioMAP Diversity Plus: CASM3C Assay for Tissue Factor Biomarker Activity (AID 2283052).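 Note: cell surface tissue factor protein level read by ELISA.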 Particulars: primary human coronary artery smooth muscle cells; actives raise or lower the signal.

Read-out in test [12]: Interferon-gamma inducible Protein 10 (IP10), CXCL10 (gene 3627)
The test can be described thus: BSK_hDFCGF_IP10: BioMAP Diversity Plus: hDFCGF Assay for Interferon-gamma inducible Protein 10 (IP10) Biomarker Activity (AID 2283053). The conditions noted are these: primary human foreskin fibroblasts; actives raise or lower the signal. In short, it runs like this:
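ELISA read-out of IP-10 (CXCL10) from primary human skin fibroblasts, 24 h after compound addition. Gain or loss of signal versus DMSO baseline, bidirectional curve fitting.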

Read-out in test [13]: Urokinase-type plasminogen activator receptor (uPAR), PLAUR (gene 5329)
The experiment in a line: BSK_CASM3C_uPAR: BioMAP Diversity Plus: CASM3C Assay for Urokinase-type plasminogen activator receptor (uPAR) Biomarker Activity (AID 2283054).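 Note: cell-surface uPAR protein level quantified by ELISA.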 Particulars: primary human coronary artery smooth muscle cells; actives raise or lower the signal.

Read-out in test [14]: Vascular cell adhesion molecule 1 (VCAM1), VCAM1 (gene 7412)
The test can be described thus: BSK_CASM3C_VCAM1: BioMAP Diversity Plus: CASM3C Assay for Vascular cell adhesion molecule 1 (VCAM1) Biomarker Activity (AID 2283055).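 Note: VCAM-1 protein level quantified by ELISA on the cells.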 Particulars: primary human coronary artery smooth muscle cells; actives raise or lower the signal.

Read-out in test [15]: Collagen III, COL3A1 (gene 1281)
The experiment in a line: BSK_hDFCGF_CollagenIII: BioMAP Diversity Plus: hDFCGF Assay for Collagen III Biomarker Activity (AID 2283056). Particulars: primary human foreskin fibroblasts; actives raise or lower the signal. Summed up: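 Human foreskin primary fibroblasts were exposed to test chemicals for 24 h, after which collagen III was quantified by ELISA. Activity was fitted bidirectionally against DMSO as negative control and baseline.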

Read-out in test [16]: Epidermal growth factor receptor (EGFR), EGFR (gene 1956)
The test can be described thus: BSK_hDFCGF_EGFR: BioMAP Diversity Plus: hDFCGF Assay for Epidermal growth factor receptor (EGFR) Biomarker Activity (AID 2283057). Particulars: primary human foreskin fibroblasts; actives raise or lower the signal. In short, it runs like this:
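ELISA readout of EGFR on human dermal fibroblasts (primary foreskin cells), 24 h post-dosing; bidirectional curve fit vs DMSO baseline, gain or loss of signal scored.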

Read-out in test [17]: Interleukin-8 (IL8), CXCL8 (gene 3576)
The experiment in a line: BSK_hDFCGF_IL8: BioMAP Diversity Plus: hDFCGF Assay for Interleukin-8 (IL8) Biomarker Activity (AID 2283058). The conditions noted are these: primary human foreskin fibroblasts; actives raise or lower the signal. Summed up:
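hDFCGF human dermal fibroblasts; 24 h chemical exposure; IL-8 by ELISA; bidirectional curve fit vs DMSO baseline; gain or loss of signal scored.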

Test [18] is described as follows: BSK_hDFCGF_Proliferation: Cell Proliferation Assessment in the BioMAP Diversity Plus: hDFCGF Assay (AID 2283059).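 Note: curves fitted for both rise and fall of signal versus DMSO baseline.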 The conditions noted are these: primary human foreskin fibroblasts. In short, it runs like this:
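Steps: dose primary human dermal fibroblasts (foreskin); […] fix in 10% TCA; stain with 0.1% SRB; read 560 nm; fit gain or loss of signal against DMSO.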

Read-out in test [19]: Macrophage colony-stimulating factor (MCSF), CSF1 (gene 1435)
The experiment in a line: BSK_hDFCGF_MCSF: BioMAP Diversity Plus: hDFCGF Assay for Macrophage colony-stimulating factor (MCSF) Biomarker Activity (AID 2283060). Particulars: primary human foreskin fibroblasts; actives raise or lower the signal. In short, it runs like this: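 Human foreskin primary fibroblasts were treated with test chemical for 24 h, and M-CSF was then measured by ELISA. Data were fitted bidirectionally against DMSO as the negative control and activity baseline.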

Test [20] in a line: BSK_hDFCGF_SRB: Viability Assessment in the BioMAP Diversity Plus: hDFCGF Assay (AID 2283061).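 Note: cells exposed to compound for 24 h before the read.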 The conditions noted are these: primary human foreskin fibroblasts. In short, it runs like this: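 Human foreskin primary fibroblasts were treated with compound and assessed 24 h after dosing. Total protein was measured by sulforhodamine B staining (0.1% SRB after 10% TCA fixation, 560 nm read) as a cytotoxicity marker, with bidirectional fitting against DMSO baseline.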

The source made the active and inactive calls. Rule for the calls: active = hit-call score of the fitted dose curve at least 0.9, where 1 is the maximum; inactive = score below 0.9.

`CCCC(=O)OCCC(C)C`: the result in [1], in test [2], in test [3], in [4], in test [5] and in test [6] was inactive. For the same compound, the outcome in test [7], in test [8], in test [9], in [10], in test [11] and in test [12] was inactive. Moreover, the result in test [13], in [14], in test [15], in test [16], in test [17] and in [18] was inactive. For the same compound, the outcome in [19] and in [20] was inactive.

For the compound `c1ccc2n[nH]nc2c1`, the outcome in [1], in [2], in test [3], in test [4], in test [5] and in [6] was inactive. The outcome in [7], in [8], in test [9], in test [10], in test [11] and in test [12] was inactive. Besides, the result in test [13], in test [14], in test [15], in test [16], in [17] and in test [18] was inactive. Further, the result in test [19] and in test [20] was inactive.

Turning to `CCCCOC(=O)CC(CC(=O)OCCCC)(OC(C)=O)C(=O)OCCCC`, the result in test [1], in test [2], in test [3], in [4], in test [5] and in [6] was inactive. Further, the outcome in test [7], in test [9], in test [10], in [11], in test [12] and in [13] was inactive. Also, the outcome in [14], in [15], in test [16], in test [17], in test [18] and in [19] was inactive. In test [20], the outcome was inactive. Moreover, in [8], the AC50 is 20 µM (active).

`COc1ccc2cc(S(=O)(=O)N[C@H](CC(=O)N[C@H](Cc3ccc(CN4[C@H](C)CCC[C@@H]4C)cc3)C(=O)N(C)C(C)C)c3ccc4c(c3)OCO4)ccc2c1`: the outcome in test [1], in test [3], in [5], in test [7], in test [8] and in test [11] was inactive. For the same compound, the outcome in [13], in test [14], in test [16] and in test [17] was inactive. In addition, the AC50 is 27.8 µM (active) in [2]; 0.966 µM (active) in test [4]; 24.9 µM (active) in [6]; 19.1 µM (active) in [9]; 7.64 µM (active) in [10]; 30.4 µM (active) in test [12]. Besides, the AC50 in test [15] is 2.07 µM (active); in test [18], 9.97 µM (active); in test [19], 19.1 µM (active); in test [20], 27.7 µM (active).

`CC(C)(c1cc(Br)c(O)c(Br)c1)c1cc(Br)c(O)c(Br)c1`: the outcome in test [1], in test [4], in test [7], in test [9] and in [16] was inactive. For the same compound, the AC50 in test [2] was 33.1 µM (active); in [3], 19.1 µM (active); in [5] it was 30.1 µM (active); in test [6], 32 µM (active); in [8], 31.9 µM (active); in test [10], 25 µM (active). Also, the half-maximal activity concentration (AC50) was 31.7 µM (active) in test [11]; 6.23 µM (active) in [12]; 31.2 µM (active) in test [13]; 29.3 µM (active) in [14]; 3.85 µM (active) in test [15]; 11.5 µM (active) in [17]. In addition, the values for the concentration at half-maximal activity (AC50) in test [18], in test [19] and in [20] were 3.94 µM (active), 7.47 µM (active) and 5.8 µM (active), respectively.

A word on the AC50: it is the midpoint of the concentration-response curve, whichever way the signal moves.
